{
  "source": "the supplement of paper PMC8728848",
  "assay_in_all_cases": "glycan array binding signal (z-score within array); higher = stronger binding",
  "settings_in_all_cases": "glycan notation: IUPAC condensed, linker removed",
  "key": {"[1]": {"molecular_target": "Fuc(a1-2)Gal(b1-3)GalNAc", "outline": "(§1)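 The Consortium for Functional Glycomics database supplied 3228 glycan arrays, of which those lacking an available protein sequence were dropped. The binding signal, a within-array Z-score, was averaged across arrays of the same protein sequence and across linkers. Negative scores can be read as non-binding.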"}, "[2]": {"molecular_target": "Fuc(a1-2)Gal(b1-3)GlcNAc(b1-3)[Fuc(a1-3)[Gal(b1-4)]GlcNAc(b1-6)]Gal(b1-4)Glc", "outline": "as §1"}, "[3]": {"molecular_target": "Fuc(a1-2)Gal(b1-3)[Fuc(a1-4)]GlcNAc(b1-2)Man(a1-3)[Fuc(a1-2)Gal(b1-3)[Fuc(a1-4)]GlcNAc(b1-2)Man(a1-6)]Man(b1-4)GlcNAc(b1-4)GlcNAc", "outline": "as §1"}, "[4]": {"molecular_target": "Fuc(a1-2)Gal(b1-3)[Fuc(a1-4)]GlcNAc(b1-3)[Gal(b1-4)GlcNAc(b1-6)]Gal(b1-4)Glc", "outline": "as §1"}, "[5]": {"molecular_target": "Fuc(a1-2)Gal(b1-4)Glc", "outline": "as §1"}, "[6]": {"molecular_target": "Fuc(a1-2)Gal(b1-4)[Fuc(a1-3)]GlcNAc(b1-2)Man(a1-3)[Fuc(a1-2)Gal(b1-4)[Fuc(a1-3)]GlcNAc(b1-2)Man(a1-6)]Man(b1-4)GlcNAc(b1-4)GlcNAc", "outline": "as §1"}, "[7]": {"molecular_target": "Fuc(a1-2)[Gal(a1-3)]Gal(b1-4)GlcNAc", "outline": "as §1"}, "[8]": {"molecular_target": "Fuc(a1-2)[GalNAc(a1-3)]Gal(b1-3)GlcNAc(b1-2)Man(a1-3)[Fuc(a1-2)[GalNAc(a1-3)]Gal(b1-3)GlcNAc(b1-2)Man(a1-6)]Man(b1-4)GlcNAc(b1-4)GlcNAc", "outline": "as §1"}, "[9]": {"molecular_target": "Fuc(a1-2)[GalNAc(a1-3)]Gal(b1-4)GlcNAc(b1-3)Gal(b1-4)GlcNAc", "outline": "as §1"}, "[10]": {"molecular_target": "Fuc(a1-2)[GalNAc(a1-4)]Gal(b1-4)GlcNAc", "outline": "as §1"}, "[11]": {"molecular_target": "Fuc(a1-3)[Gal(b1-4)]GlcNAc(b1-3)GalNAc", "outline": "as §1"}, "[12]": {"molecular_target": "Gal(a1-3)Gal(b1-4)GlcNAc", "outline": "as §1"}, "[13]": {"molecular_target": "Gal(a1-3)Gal(b1-4)[Fuc(a1-3)]GlcNAc(b1-2)Man(a1-3)[Gal(a1-3)Gal(b1-4)[Fuc(a1-3)]GlcNAc(b1-2)Man(a1-6)]Man(b1-4)GlcNAc(b1-4)GlcNAc", "outline": "as §1"}, "[14]": {"molecular_target": "Gal(a1-3)GalNAc", "outline": "as §1"}, "[15]": {"molecular_target": "Gal(a1-4)Gal(b1-3)GlcNAc(b1-2)Man(a1-3)[Gal(a1-4)Gal(b1-3)GlcNAc(b1-2)Man(a1-6)]Man(b1-4)GlcNAc(b1-4)GlcNAc", "outline": "as §1"}, "[16]": {"molecular_target": "Gal(b1-3)GlcNAc(b1-2)Man(a1-3)[Gal(b1-3)GlcNAc(b1-2)Man(a1-6)]Man(b1-4)GlcNAc(b1-4)GlcNAc", "outline": "as §1"}, "[17]": {"molecular_target": "Gal(b1-3)GlcNAc(b1-3)Gal(b1-4)GlcNAc(b1-6)[Gal(b1-3)GlcNAc(b1-3)]Gal(b1-4)Glc", "outline": "as §1"}, "[18]": {"molecular_target": "Gal(b1-3)[Fuc(a1-4)]GlcNAc(b1-3)Gal(b1-4)GlcNAc", "outline": "as §1"}, "[19]": {"molecular_target": "Gal(b1-4)Glc6S", "outline": "as §1"}, "[20]": {"molecular_target": "Gal(b1-4)GlcNAc(b1-3)Gal(b1-4)GlcNAc", "outline": "as §1"}, "[21]": {"molecular_target": "Gal(b1-4)GlcNAc(b1-3)[Gal(b1-4)GlcNAc(b1-6)]GalNAc", "outline": "as §1"}, "[22]": {"molecular_target": "GalNAc(b1-3)Gal(a1-6)Gal(b1-4)Glc", "outline": "as §1"}, "[23]": {"molecular_target": "GlcNAc(b1-2)Man(a1-3)[GlcNAc(b1-2)Man(a1-6)]Man(b1-4)GlcNAc(b1-4)GlcNAc", "outline": "as §1"}, "[24]": {"molecular_target": "GlcNAc(b1-3)Man", "outline": "as §1"}, "[25]": {"molecular_target": "Kdn(a2-3)Gal(b1-4)Glc", "outline": "as §1"}, "[26]": {"molecular_target": "Man(a1-2)Man(a1-3)[Man(a1-2)Man(a1-6)]Man", "outline": "as §1"}, "[27]": {"molecular_target": "Man(a1-3)[Man(a1-6)]Man", "outline": "as §1"}, "[28]": {"molecular_target": "Neu5Ac(a2-3)Gal(b1-3)GalNAc(b1-4)[Neu5Ac(a2-3)]Gal(b1-4)Glc", "outline": "as §1"}, "[29]": {"molecular_target": "Neu5Ac(a2-3)Gal(b1-4)Glc", "outline": "as §1"}, "[30]": {"molecular_target": "Neu5Ac(a2-3)Gal(b1-4)GlcNAc(b1-3)Gal(b1-4)GlcNAc", "outline": "as §1"}},
  "note": "The sample as a whole holds a higher share of the strongest signals than the screen did.",
  "data": [
    {"binder": "SAG3 (Toxoplasma gondii), Q9BJ39 (protein) MQLWRRRAAGPASLGRQSLPLGCFFAAFGLCVLSAILGTGERGLFVAAGNSRRKITYFGTLTQKAPNWYRCSSTRAKEEVVGHVTLNKEHPDMTIECVDDGLGGEFLPLEGARSSYPRVCHIDAKDQDDCERNRGFLTDYIPGAKQYWYKIEKVEQNGEQSVLYKFTVPWILLPPAKQRYKVGCRYPNHEYCFVEVTVEPTPPMVEGKRVTCGYSESGPVNLEVDLSKNANFIEIRCGEQHHPQPSTYTLQYCSGDSVDPQKCSPQSLTNIFYDYSSSWWKGKLNGPDGATLTIPPGGFPEEDKSFLVGCSLTVDGPPFCNVKVRVAGNPRKWERGGGGHPGSGGLQPGTDGETQAGTGSSAGASSRMASVALAFLLGLLVHVAA", "values": [
      {"measurement": "glycan array binding signal (z-score)", "setting": "[1]", "value": -0.359},
      {"measurement": "glycan array binding signal (z-score)", "setting": "[2]", "value": 0.235},
      {"measurement": "glycan array binding signal (z-score)", "setting": "[3]", "value": 6.32},
      {"measurement": "glycan array binding signal (z-score)", "setting": "[4]", "value": 0.4},
      {"measurement": "glycan array binding signal (z-score)", "setting": "[5]", "value": -0.397},
      {"measurement": "glycan array binding signal (z-score)", "setting": "[6]", "value": 2.31},
      {"measurement": "glycan array binding signal (z-score)", "setting": "[7]", "value": 0.112},
      {"measurement": "glycan array binding signal (z-score)", "setting": "[8]", "value": -0.473},
      {"measurement": "glycan array binding signal (z-score)", "setting": "[9]", "value": -0.084},
      {"measurement": "glycan array binding signal (z-score)", "setting": "[10]", "value": -0.046},
      {"measurement": "glycan array binding signal (z-score)", "setting": "[11]", "value": 2.86},
      {"measurement": "glycan array binding signal (z-score)", "setting": "[12]", "value": -0.223},
      {"measurement": "glycan array binding signal (z-score)", "setting": "[13]", "value": 4.74},
      {"measurement": "glycan array binding signal (z-score)", "setting": "[14]", "value": -0.176},
      {"measurement": "glycan array binding signal (z-score)", "setting": "[15]", "value": -0.051},
      {"measurement": "glycan array binding signal (z-score)", "setting": "[16]", "value": 0.157},
      {"measurement": "glycan array binding signal (z-score)", "setting": "[17]", "value": 0.551},
      {"measurement": "glycan array binding signal (z-score)", "setting": "[18]", "value": -0.077},
      {"measurement": "glycan array binding signal (z-score)", "setting": "[19]", "value": -0.304},
      {"measurement": "glycan array binding signal (z-score)", "setting": "[20]", "value": 0.013},
      {"measurement": "glycan array binding signal (z-score)", "setting": "[21]", "value": -0.475},
      {"measurement": "glycan array binding signal (z-score)", "setting": "[22]", "value": -0.162},
      {"measurement": "glycan array binding signal (z-score)", "setting": "[23]", "value": -0.352},
      {"measurement": "glycan array binding signal (z-score)", "setting": "[24]", "value": 0.13},
      {"measurement": "glycan array binding signal (z-score)", "setting": "[25]", "value": 0.107},
      {"measurement": "glycan array binding signal (z-score)", "setting": "[26]", "value": -0.088},
      {"measurement": "glycan array binding signal (z-score)", "setting": "[27]", "value": 0.34},
      {"measurement": "glycan array binding signal (z-score)", "setting": "[28]", "value": -0.184},
      {"measurement": "glycan array binding signal (z-score)", "setting": "[29]", "value": -0.168},
      {"measurement": "glycan array binding signal (z-score)", "setting": "[30]", "value": -0.053}
    ]}
  ]
}
